This is part of a sample that, as a whole, favours compounds with a hit. Of some 83,000 tested, about 20% had one in any assay.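 Compound tested at a single concentration for 48 hours in 96-well plates; a percent growth value below 10 was scored as active.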 Activity calls are given as the source filed them.
Columns and labels:
Assay in all cases: NCI-60 one-dose screen, 48 h (100 = growth as untreated, 0 = no growth, -100 = all killed)
Settings in all cases: 10 µM unless noted
NCI/ADR-RES ovarian = tested on: NCI/ADR-RES ovarian
T-47D breast = tested on: T-47D breast
BT-549 breast = tested on: BT-549 breast
MDA-MB-435 melanoma = tested on: MDA-MB-435 melanoma
SW-620 colon = tested on: SW-620 colon
MCF7 breast = tested on: MCF7 breast
HCT-116 colon = tested on: HCT-116 colon
HCC-2998 colon = tested on: HCC-2998 colon
KM12 colon = tested on: KM12 colon

Measured: growth

C[C@]12CCc3sc(-c4cccc(F)c4)nc3C1=CC[C@@H]1[C@@H]2CC[C@]2(C)C(=O)CC[C@@H]12
active: T-47D breast 3.07% | SW-620 colon 3.81% | HCT-116 colon 0.513%
inactive: NCI/ADR-RES ovarian 68.3% | BT-549 breast 23.2% | MDA-MB-435 melanoma 49.2% | MCF7 breast 10.8% | HCC-2998 colon 79.5% | KM12 colon 46.5%

CC[C@H](C)[C@H](NC(=O)C12C3C4C1C1C2C3C41NC(C)=O)C(=O)N(C)[C@H](C[C@@H](OC(C)=O)c1nc(C(=O)N[C@@H](Cc2ccccc2)C[C@H](C)C(=O)OC)cs1)C(C)C (stereo partly drawn)
active: BT-549 breast 5.96% | MDA-MB-435 melanoma -32.9% | HCT-116 colon 6.15%
inactive: NCI/ADR-RES ovarian 89.7% | T-47D breast 70.1% | SW-620 colon 21% | MCF7 breast 15.2% | HCC-2998 colon 24.1% | KM12 colon 14.8%

O=C(CC1(O)C(=O)Nc2ccc(Br)cc21)c1ccc(C(=O)NCC2CCC3(CC2)OOC2(CCCCC2)OO3)cc1 (stereo not drawn)
active: SW-620 colon -12.5%
inactive: NCI/ADR-RES ovarian 64.6% | T-47D breast 14.7% | BT-549 breast 63.6% | MDA-MB-435 melanoma 36.1% | MCF7 breast 32.5% | HCT-116 colon 38.9% | HCC-2998 colon 99.7% | KM12 colon 31.6%

CCN1C(=O)C(=C/C=C/c2ccccc2)C(=O)N(CC)C1=O
inactive: NCI/ADR-RES ovarian 78.6% | T-47D breast 96.3% | BT-549 breast 91.9% | MDA-MB-435 melanoma 29.9% | SW-620 colon 26.5% | MCF7 breast 74.5% | HCT-116 colon 16.3% | HCC-2998 colon 112% | KM12 colon 86.5%

CN1CCC(O)(c2ccc(F)cc2)C(C(=O)c2ccc(F)cc2)C1 (stereo not drawn)
inactive: NCI/ADR-RES ovarian 103% | T-47D breast 94.7% | BT-549 breast 96% | MDA-MB-435 melanoma 110% | SW-620 colon 99% | MCF7 breast 85.3% | HCT-116 colon 101% | HCC-2998 colon 101% | KM12 colon 105%

CC(=O)O[C@H]1C(=O)[C@@]2(C)[C@H]([C@H](OC(=O)c3ccccc3)[C@]3(O)C[C@H](OC(=O)[C@H](OC(=O)OC[C@H]4COC(C)(C)O4)[C@@H](NC(=O)c4ccccc4)c4ccccc4)C(C)=C1C3(C)C)[C@]1(OC(C)=O)CO[C@@H]1C[C@@H]2O
inactive: NCI/ADR-RES ovarian 70.1% | T-47D breast 31.3% | SW-620 colon 27.8% | KM12 colon 11.9%
active: BT-549 breast 9.68% | MDA-MB-435 melanoma -73.7% | MCF7 breast 9.62% | HCT-116 colon 4.97% | HCC-2998 colon 1.92%

O=C(Nc1ccc([As]=[As]c2ccc(NC(=O)c3ccccc3)cc2)cc1)c1ccccc1 (stereo not drawn)
active: NCI/ADR-RES ovarian -38.6% | T-47D breast -51.9% | BT-549 breast -90.4% | MDA-MB-435 melanoma -77.2% | SW-620 colon -67.3% | MCF7 breast -57.7% | HCT-116 colon -92.4% | HCC-2998 colon -80.5% | KM12 colon -80.4%

CC1(C)CN1P(=O)(N1CC1(C)C)N1CC1(C)C (stereo not drawn)
inactive: NCI/ADR-RES ovarian 113% | T-47D breast 107% | BT-549 breast 105% | MDA-MB-435 melanoma 124% | SW-620 colon 100% | MCF7 breast 92.8% | HCT-116 colon 105% | HCC-2998 colon 110% | KM12 colon 116%

O=C1C(N2CC2)=C(N2CC2)C(=O)C(N2CC2)=C1N1CC1
inactive: T-47D breast 30.5%
active: NCI/ADR-RES ovarian -27.7% | BT-549 breast -34.2% | MDA-MB-435 melanoma -74.7% | SW-620 colon 0.521% | MCF7 breast -46.1% | HCT-116 colon -79.2% | HCC-2998 colon -94.9% | KM12 colon -58.6%

COC(=O)[C@H](Cc1ccccc1)NC(=O)c1csc([C@@H](C[C@H](C(C)C)N(C)C(=O)[C@@H](NC(=O)[C@H]2CCCCN2C)C2CC2)OC(C)=O)n1
inactive: NCI/ADR-RES ovarian 15.9% | T-47D breast 28.3% | SW-620 colon 22.8% | MCF7 breast 19.5% | HCC-2998 colon 16.1%
active: BT-549 breast 2.98% | MDA-MB-435 melanoma -44.4% | HCT-116 colon -16.9% | KM12 colon 2.87%

Cc1ccc(S(=O)(=O)F)cc1C(=O)O
inactive: NCI/ADR-RES ovarian 105% | T-47D breast 91.6% | BT-549 breast 111% | MDA-MB-435 melanoma 86.9% | SW-620 colon 109% | MCF7 breast 111% | HCT-116 colon 111% | HCC-2998 colon 108% | KM12 colon 109%

Fc1c[c-]c(-c2ccccn2)c(F)c1.[CH3-].[Pt+2].c1ccc([PH+](c2ccccc2)c2ccccn2)cc1
inactive: NCI/ADR-RES ovarian 32.1% | HCC-2998 colon 20.2% | KM12 colon 10.4%
active: T-47D breast -7.66% | BT-549 breast -1.42% | MDA-MB-435 melanoma -50.5% | SW-620 colon -11.6% | MCF7 breast -16.3% | HCT-116 colon -43.8%

CC[C@]12C=CCN3CC[C@]4(C(=C(C(=O)OC)C1)Nc1cc(OC)c(OC(C)=O)cc14)[C@@H]32
inactive: T-47D breast 51.4% | SW-620 colon 15.8% | MCF7 breast 13.1% | HCT-116 colon 12% | HCC-2998 colon 12.8%
active: NCI/ADR-RES ovarian 9.28% | BT-549 breast 3.35% | MDA-MB-435 melanoma 3.75% | KM12 colon 9.09%

CCCCCCCCCCCCNC(c1ccccc1)C(O)c1ccccc1 (stereo not drawn)
inactive: NCI/ADR-RES ovarian 68.8% | T-47D breast 70.4% | BT-549 breast 103% | MDA-MB-435 melanoma 91.4% | SW-620 colon 48.1% | MCF7 breast 63.7% | HCT-116 colon 12.2% | HCC-2998 colon 43.1% | KM12 colon 74.9%

C/C(=C\c1ccn(-c2ccc(N)c(F)c2)n1)[C@@H]1C[C@@H]2O[C@]2(C)CCC[C@H](C)[C@H](O)[C@@H](C)C(=O)C(C)(C)[C@@H](O)CC(=O)O1
inactive: T-47D breast 38.5% | BT-549 breast 12.2% | SW-620 colon 44.7% | MCF7 breast 16.3% | HCT-116 colon 10.7% | KM12 colon 12.5%
active: NCI/ADR-RES ovarian -3.5% | MDA-MB-435 melanoma -41.1% | HCC-2998 colon 4.73%

N#CC1(c2ccccc2)CCN(Cc2ccccc2)CC1
inactive: NCI/ADR-RES ovarian 99.7% | T-47D breast 100% | BT-549 breast 102% | MDA-MB-435 melanoma 95.2% | SW-620 colon 101% | MCF7 breast 110% | HCT-116 colon 104% | HCC-2998 colon 113% | KM12 colon 99.7%

CNC(=O)Oc1ccc2c(c1)OCO2
inactive: NCI/ADR-RES ovarian 109% | T-47D breast 99.9% | BT-549 breast 97.1% | MDA-MB-435 melanoma 103% | SW-620 colon 107% | MCF7 breast 95.7% | HCT-116 colon 111% | HCC-2998 colon 106% | KM12 colon 101%

O=C(CN1CCN(C(=O)c2ccco2)CC1)Nc1ccc(Cl)cc1C(=O)c1ccccc1Cl
inactive: NCI/ADR-RES ovarian 83.4% | T-47D breast 64.3% | BT-549 breast 101% | MDA-MB-435 melanoma 118% | SW-620 colon 86.8% | MCF7 breast 84.9% | HCT-116 colon 86.8% | HCC-2998 colon 97.4% | KM12 colon 89.1%

COc1cc(NC(C)CCCNC2CN3CCC2CC3)c2ncccc2c1 (stereo not drawn)
inactive: NCI/ADR-RES ovarian 96.9% | T-47D breast 69.9% | BT-549 breast 86% | MDA-MB-435 melanoma 94.3% | SW-620 colon 72.6% | HCT-116 colon 66.4% | HCC-2998 colon 75.4% | KM12 colon 85.5%
active: MCF7 breast 0.157%

O=[N+]([O-])c1ccc(OP(=O)(CCl)N(CCCl)CCCl)cc1 (stereo not drawn)
inactive: NCI/ADR-RES ovarian 101% | T-47D breast 93.8% | BT-549 breast 93.6% | MDA-MB-435 melanoma 104% | SW-620 colon 102% | MCF7 breast 92.5% | HCT-116 colon 97.9% | HCC-2998 colon 105% | KM12 colon 101%

O=C1NC(=O)C(=Cc2cccn2CCCCCn2c3ccccc3c(=O)c3ccccc32)C(=O)N1
inactive: NCI/ADR-RES ovarian 99.5% | T-47D breast 87.3% | BT-549 breast 104% | MDA-MB-435 melanoma 97.7% | SW-620 colon 105% | MCF7 breast 84.7% | HCT-116 colon 82.2% | HCC-2998 colon 105% | KM12 colon 103%

C/C=C(\C)C(=O)O[C@@H]1C(O)[C@H]2OC(COC(=O)CCC(=O)CCCCCC[C@H](CCCCC)O[C@@H]3OC(C)[C@H](OC(C)=O)C(O)[C@H]3O2)[C@H]1OC(=O)/C=C/c1ccccc1 (stereo partly drawn)
active: T-47D breast -6.33% | MDA-MB-435 melanoma 0.295% | HCT-116 colon 8.86%
inactive: NCI/ADR-RES ovarian 38.5% | BT-549 breast 22.1% | SW-620 colon 24.6% | MCF7 breast 17.6% | HCC-2998 colon 39.3% | KM12 colon 16.4%

CC(=O)/C=C/c1ccc2c(c1)OCO2
inactive: NCI/ADR-RES ovarian 113% | T-47D breast 107% | BT-549 breast 100% | MDA-MB-435 melanoma 85.7% | SW-620 colon 106% | MCF7 breast 101% | HCT-116 colon 99.3% | HCC-2998 colon 109% | KM12 colon 109%

COc1ccc(N(CC(=O)NCCC[Te]c2ccccc2)C(=O)CNC(=O)OC(C)(C)C)cc1
inactive: T-47D breast 109% | MDA-MB-435 melanoma 59.4% | SW-620 colon 53.1% | HCC-2998 colon 43.3% | KM12 colon 19.3%
active: NCI/ADR-RES ovarian 1.78% | BT-549 breast -47.8% | MCF7 breast 8.66% | HCT-116 colon -3.11%

COC(=O)[C@@H](C)C[C@H](Cc1ccccc1)NC(=O)c1csc([C@@H](C[C@H](C(C)C)N(C)C(=O)[C@@H](NC(=O)CN(C)C)C2CC2)OC(C)=O)n1
active: BT-549 breast -21.1% | MDA-MB-435 melanoma 0.597% | HCT-116 colon 3.84% | KM12 colon 7.64%
inactive: NCI/ADR-RES ovarian 54.7% | T-47D breast 72.8% | SW-620 colon 35.8% | MCF7 breast 17.7% | HCC-2998 colon 16%

CC(=O)[C@H]1CC[C@H]2[C@@H]3CC[C@H]4C[C@H](N)CC[C@]4(C)[C@H]3CC[C@]12C
inactive: NCI/ADR-RES ovarian 89.4% | T-47D breast 91% | BT-549 breast 70.5% | MDA-MB-435 melanoma 65.1% | SW-620 colon 72.2% | MCF7 breast 70.6% | HCT-116 colon 40.6% | HCC-2998 colon 92.8% | KM12 colon 80.2%

CCC(=O)Nc1ccc(Cl)c(Cl)c1
inactive: NCI/ADR-RES ovarian 102% | T-47D breast 87.3% | BT-549 breast 113% | MDA-MB-435 melanoma 107% | SW-620 colon 101% | MCF7 breast 93.1% | HCT-116 colon 99.1% | HCC-2998 colon 93.9% | KM12 colon 99.9%
